# High-throughput results as filed in PubChem.
# A selection: hits, their analogues and other compounds. The true share with any hit is near 9.3%.
# NPC1 prom act: qHTS Assay for NPC1 Promoter Activators; Huh7 NPC1 promoter luciferase reporter, 24 h; Potency, µM (titrated, usually from 9.22 µM), for inactives: at the highest dose activation, hits mostly activators; actives 2.4% (n = 320,000); AID 485313, 2010; also: % of control where 0% means no effect; nearly all actives have a fitted effect of over 60% in size
#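 In 1536-well qHTS, Huh7 cells harboring an NPC1 promoter–luciferase construct received compound for 24 h; activation was quantified by luminescence following luciferase reagent addition.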
# ELG1 genotoxic: qHTS screen for small molecules that induce genotoxicity in human embryonic kidney (HEK293T) cells expressing luciferase-tagged ELG1. HEK293T ELG1-luciferase reporter, luminescence, 16 h. actives 1.3% (n = 330,000). AID 504466, 2011. Potency, µM (top dose mostly 46 µM), for inactives: top-dose activity change, positive = activation, usual class: activators; also: % of control where 0% means no effect; nearly all actives have a fitted effect of over 60% in size
#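 Genotoxic stress is detected as increased luminescence from luciferase-tagged ELG1 in HEK293T cells, measured with ONE-Glo after a 16 hr treatment at 37 °C.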
# ELG1 DNA repair: qHTS screen for small molecules that inhibit ELG1-dependent DNA repair in human embryonic kidney (HEK293T) cells expressing luciferase-tagged ELG1 | actives 2.3% (n = 330,000) | Potency, µM (titrated, usually from 46.1 µM), inactives show at the top dose activity change, negative = inhibition, actives largely listed as inhibitors | HEK293T ELG1-luciferase reporter, luminescence, 16 h; DNA damage induced by 5-fluorouridine; also: % is scaled to controls: 0 for no effect and ±100 for the full control effect; nearly all actives have a fitted effect of over 55% in size
#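 Overnight (16 hr) co-exposure of 2,000 cells/well to 5-fluorouridine and compound at 37 °C preceded detection. Luciferase was quantified via ONE-Glo luminescence; loss of signal denotes inhibition.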
# FLuc counter: qHTS profiling assay for firefly luciferase inhibitor/activator using purifed enzyme and Km concentrations of substrates (counterscreen for miR-21 project) | AID 588342, 2011 | Potency, µM (top dose mostly 57.5 µM), without a hit: at the top dose activity change, negative = inhibition, actives largely listed as inhibitors | purified FLuc, Km substrates, luminescence inhibition | actives 6.9% (n = 360,000);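 also: plate controls were vehicle for no effect and reference inhibitor for full effect; nearly all actives have a fitted effect of over 55% in size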
# Target sequence (P08659 whole entry, looked up): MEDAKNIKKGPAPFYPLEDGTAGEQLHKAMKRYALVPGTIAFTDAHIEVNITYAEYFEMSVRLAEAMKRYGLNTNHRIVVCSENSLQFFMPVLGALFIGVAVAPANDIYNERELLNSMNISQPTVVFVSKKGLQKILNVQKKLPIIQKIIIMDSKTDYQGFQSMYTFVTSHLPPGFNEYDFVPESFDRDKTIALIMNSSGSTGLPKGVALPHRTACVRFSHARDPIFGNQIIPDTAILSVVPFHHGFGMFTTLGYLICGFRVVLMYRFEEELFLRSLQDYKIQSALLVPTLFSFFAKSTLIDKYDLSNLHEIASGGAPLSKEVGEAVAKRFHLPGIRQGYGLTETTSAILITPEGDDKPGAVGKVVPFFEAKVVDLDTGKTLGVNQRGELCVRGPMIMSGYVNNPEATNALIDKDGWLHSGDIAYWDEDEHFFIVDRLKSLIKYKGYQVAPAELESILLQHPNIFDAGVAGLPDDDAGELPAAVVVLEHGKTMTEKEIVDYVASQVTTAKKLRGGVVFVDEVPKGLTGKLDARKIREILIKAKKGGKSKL
#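 Biochemical qHTS of compounds, final roughly 60 µM downward over six points, against 10 nM purified firefly luciferase using Km concentrations of substrates (10 uM D-luciferin, 10 uM ATP) in Tris acetate pH 7.5 buffer; luminescence output.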
# Rab9 promoter act: qHTS Assay for Rab9 Promoter Activators | Huh7 Rab9 promoter-luciferase reporter, luminescence, 24 h | Potency, µM (series often up to 9.22 µM), for inactives: at the highest dose activation, negative = inhibition, actives largely listed as activators | actives 2.8% (n = 320,000) | AID 485297, 2010; also: % of control where 0% means no effect; nearly all actives have a fitted effect of over 60% in size
#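 Luminescence from Amplite-detected luciferase (10 minutes, ambient) reports Rab9 promoter activation. Before that, stable Rab9-luciferase Huh7 cells (1500/well, reduced-serum OP-MEM I plus 10% FBS) were exposed to compound for 24 hours at 37C.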
# SMN2 splice enh: qHTS Assay for Enhancers of SMN2 Splice Variant Expression; HEK293 SMN2-luciferase splicing reporter, luminescence, 30-36 h; Potency, µM (doses to about 46.1 µM), for inactives: top-dose activity change, positive = activation, usual class: activators; AID 1458, 2008; actives 2.8% (n = 210,000); also: % of control where 0% means no effect; nearly all actives have a fitted effect of over 55% in size
#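 HEK293 cells carry an SMN2 minigene-luciferase reporter in which exon 7 inclusion puts luciferase in frame. Cells were seeded at 2000 cells/well, attached for 10-12 hours, then exposed to compounds for 30-36 hours at 37C before ONE-Glo luminescence.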
# The depositor's hits bear a star; ? = inconclusive; . = not tested or not shown. Calls follow the shape of the dose curve; as a rule, active = well fitted curve in the direction sought with a large enough effect; inconclusive = small, poorly fitted or top-dose-only effect, or another doubt; inactive = no such curve, though single readings can be large; an effect the other way counts as inactive or inconclusive. Potency is read from the fitted curve at half-maximal effect.
SMILES,NPC1 prom act,ELG1 genotoxic,ELG1 DNA repair,FLuc counter,Rab9 promoter act,SMN2 splice enh
CC(O)c1nc2ccccc2n1C(C)c1ccccc1 (configuration not stated),-2%,0%,4%,0%,-3%,.
CS(=O)(=O)n1nc(-c2ccc(Cl)cc2)nc1SCc1ccccc1,?,15µM*,?,.,?,22%
CCOc1ccc(CNS(=O)(=O)c2cc(-c3cc(C)no3)ccc2C)cc1OC,.,.,.,-1%,.,.
CCn1c(-c2ccccn2)nc2cc(S(=O)(=O)N(C)C)ccc21,18%,8%,?,21µM*,27%,.
Cc1cccc(NC(=O)CSc2nnc(-c3cc(C)n(-c4ccccc4)c3C)o2)c1C,-1%,0%,?,17µM*,-3%,5%
O=C(O)c1ccccc1C(=O)Nc1nc(-c2ccc3ccccc3c2)cs1,1%,8%,?,17µM*,?,.
CCOc1ccc2nc(N3CCN(C(=O)c4ccc(S(=O)(=O)CC)cc4)CC3)sc2c1,.,.,.,-4%,.,.
CCOC(=O)N1CCN(C(=O)c2ccc3c(=O)n(CCc4ccccc4)c(=S)[nH]c3c2)CC1,1%,0%,-20%,1%,1%,-11%
CSCCC(NS(=O)(=O)c1ccc2c(c1)oc(=O)n2C)C(=O)Nc1ccc(F)c(Cl)c1 (configuration not stated),.,.,.,-5%,.,.
COc1ccc(-c2nnc(C(C)Nc3cccc(C(=O)NC4CC4)c3)o2)cc1 (configuration not stated),.,0%,-15%,.,.,.
Cc1noc(C)c1NC(=O)N(C)C[C@H]1Oc2ccc(NC(=O)C3CC3)cc2C(=O)N([C@H](C)CO)C[C@@H]1C,.,9%,11%,.,.,.
CN(C)c1ccc(/C=N/NC(=O)c2nonc2N)cc1[N+](=O)[O-],1%,0%,-4%,12µM*,1%,.
Fc1cccc(Cl)c1/C=N/Nc1ccccn1,12%,13%,?,-6%,0%,?
Cc1cc(C(=O)OCC(=O)c2ccccc2)c2ccccc2n1,-6%,3%,4%,?,-3%,.
O=C(N/N=C/c1c[nH]c2ccccc12)c1cc(-c2ccc3ccccc3c2)n[nH]1,-11%,-12%,3%,9.5µM*,-4%,-28%
CCCCCc1ccc(-c2ccc(/C=C/C(=O)O)cc2)nc1,?,?,?,0.38µM*,?,-35%
CCc1ccc(-c2nc(SCC(=O)NCC3CCCO3)c(-c3ccc(F)cc3)[nH]2)cc1 (configuration not stated),.,.,.,-3%,.,12%
COc1ccc(-n2nc([N+](=O)[O-])c(=NCCc3ccc(C)cc3)n2O)cc1,?,-1%,?,-6%,?,.
Cc1ccccc1-c1cc(C(=O)NCc2cccc(C(F)(F)F)c2)n(CC2CC(c3cccnc3)=NO2)n1 (configuration not stated),.,-9%,16µM*,.,.,.
COCCOC(=O)c1c(C)oc2ccc(OC(=O)c3ccc4c(c3)OCO4)cc12,0%,2%,16%,?,-1%,3%
CCOCC(=O)Nc1cccc(-c2nc3cccnc3s2)c1C,13%,0%,-25%,17µM*,1%,.
CCc1ccc(-c2ccc(SCC(=O)Nc3nnc(C)s3)nn2)cc1,2.2µM*,?,?,0.3µM*,1.3µM*,13µM*
COc1ccc(-n2nc([N+](=O)[O-])c(=NCc3cccnc3)n2O)cc1,3.5µM*,?,?,?,2.8µM*,26%
O=C(c1cccc(S(=O)(=O)N2CCCCCC2)c1)N1CCN(c2ccccc2F)CC1,-2%,-15%,?,-3%,0%,.
Cc1cc(Cl)ccc1OCC(=O)NCc1ccncc1,-4%,1%,?,-8%,-4%,-31%
COC(=O)/C=C1/SC(=NC(=O)c2ccc(OC)cc2)NC1=O,0%,3%,6%,27µM*,1%,.
